The record followed here is PubChem BioAssay (EPA / NIEHS).

Results filed as inconclusive are left out. Activity calls are given as the source filed them. The calls were made as follows, unless noted: active = hit-call score of the fitted dose curve at least 0.9, where 1 is the maximum; inactive = score below 0.9.

As a reminder, the AC50 is the concentration at which the activity in the assay is half-maximal.

Experiment [1] can be described thus: CCTE_Mundy_HCI_Cortical_NOG_NeuriteLength: CCTE's Neurite Outgrowth Assay in rat cortical cells for Neurite Length, Mundy Lab (AID 2284213).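 Also: neurites imaged about 48 to 50 h after chemical exposure began.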 Summed up:
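First, rat primary cortical cells were plated and, 2 h later, given test chemical as a 1/10 dilution. Finally, βIII-tubulin immunostaining enabled automated imaging of neurite length.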

Experiment [2] can be described thus: CCTE_Mundy_HCI_Cortical_Synap_Neur_Matur_NeuriteSpotCountPerNeuron: CCTE's Synaptogenesis and Neurite Maturation Assay in rat cortical cells for Neurite Spot Count per Neuron Count, Mundy Lab (AID 2284215). Summed up: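 Rat primary cortical cultures given AraC at DIV 5, dosed from DIV 7 to DIV 12 with media change. Fixed, stained for MAP2, synaptophysin and Hoechst; neurite-associated synaptophysin puncta per neuron quantified by high-content imaging versus DMSO.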

Experiment [3] is described as follows: CCTE_Mundy_HCI_Cortical_Synap_Neur_Matur_SynapseCount: CCTE's Synaptogenesis and Neurite Maturation Assay in rat cortical cells for Synapse Count, Mundy Lab (AID 2284218). In short, it runs like this: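 Endpoint: synapses/neuron by HCI (synaptophysin puncta on MAP2-labelled neurites, Hoechst nuclei). Rat primary cortical cells, AraC DIV 5, dosed DIV 7, fixed DIV 12; DMSO negative control.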

Experiment [4] in a line: CCTE_Mundy_HCI_Cortical_Synap_Neur_Matur_NeuriteCount: CCTE's Synaptogenesis and Neurite Maturation Assay in rat cortical cells for Neurite Count, Mundy Lab (AID 2284222).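 Also: exposure from day 7 to day 12 in vitro with readout at day 12.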 Summed up: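 Chemical exposure runs DIV 7–12 in rat cortical cultures, glia suppressed by AraC at DIV 5; measurement is at DIV 12. Imaging-derived neurite counts are fitted against DMSO baseline.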
Experiment [5] is described as follows: CCTE_Mundy_HCI_Cortical_Synap_Neur_Matur_CellBodySpotCount: CCTE's Synaptogenesis and Neurite Maturation Assay in rat cortical cells for Cell Body Spot Count, Mundy Lab (AID 2284223). In short, it runs like this:
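Primary rat cortical cultures, AraC added at DIV 5; dosed DIV 7 through DIV 12 […]. Fixed, stained for MAP2 and synaptophysin with Hoechst; cell body-associated synaptophysin puncta per neuron counted by high-content imaging, loss vs DMSO.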

Experiment [6] in a line: CCTE_Mundy_HCI_hNP1_Pro_ResponderAvgInten: CCTE's Proliferation Assay in human neuroprogenitor cells, Mundy Lab (AID 2284224; active = hit-call score of the fitted dose curve at least 0.9, where 1 is the maximum;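 also: human neural progenitor cells hNP1 derived from WA09 embryonic stem cells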). Summed up: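 Human neuroprogenitors (hNP1, WA09 lineage) receive test chemical after 40 to 44 hours of attachment. A four-hour BrdU pulse begins twenty hours later, followed by fixation and high content imaging; signal is referenced to DMSO controls.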

Experiment [7] can be described thus: UKN2_HCS_IMR90_cell_viability: Viability Assessment in the University of Konstanz (UKN) Leist Lab Neural Crest Cell Migration Assay in human induced IMR90 Pluripotent Stem Cells (UKN2) (AID 2284233).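 Also: viability of neural crest cells differentiated from IMR90 iPSC measured by calcein-AM fluorescence imaging; cells exposed to compound for 24 h after a 24 h migration phase.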 In short, it runs like this: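 cMINC format, iPSC-derived neural crest (IMR90); 24 h migration (EGF/FGF, N2-S), then 24 h toxicant. Calcein-AM/H-33342 stain 30 min; fluorescence intensity by HCS; DMSO-normalised, bidirectional fitting.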

Experiment [8] can be described thus: CCTE_Mundy_HCI_hNP1_Casp3_7: CCTE's Caspase-Glo 3/7 Assay in human neuroprogenitor cells for Apoptosis, Mundy Lab (AID 2284240). Summed up:
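Neuroepithelial-lineage stem cells from WA09 embryonic cells were treated with chemicals after 40–44 h of culture. Twenty-four hours later, caspase-3/7 activation was detected luminescently after a 30 min room-temperature reagent step, with DMSO as baseline.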

Experiment [9] is described as follows: CCTE_Mundy_HCI_Cortical_Synap_Neur_Matur_NeuronCount: CCTE's Synaptogenesis and Neurite Maturation Assay in rat cortical cells for Neuron Count, Mundy Lab (AID 2284242; active = hit-call score of the fitted dose curve at least 0.9, where 1 is the maximum). In short, it runs like this:
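Measured at DIV 12: fluorescently labelled neurons (Hoechst nuclei, MAP2) in rat primary cortical cultures, counted by high-content imaging. AraC suppressed glia from DIV 5; DMSO served as negative control.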

The nature of experiment [10]: IUF_NPC2c_oligodendrocyte_migration_120hr: Leibniz Research Institute for Environmental Medicine (IUF) 120-hour Neural Progenitor Cell Migration Assay for Oligodendrocyte Migration (NPC2c) (AID 2284297).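 Also: O4-positive oligodendrocyte migration distance divided by radial glia migration distance.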 Summed up: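 Human fetal neural progenitor spheres (0.3 mm) are plated on poly-D-lysine/laminin in N2 differentiation medium and exposed for 120 h, with half-medium renewal at day 3. Oligodendrocyte (O4+) migration distance comes from ICC imaging, normalised to radial glia migration.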

A short description of experiment [11]: IUF_NPC2a_radial_glia_migration_120hr: Leibniz Research Institute for Environmental Medicine (IUF) 120-hour Neural Progenitor Cell Migration Assay for Radial Glia Migration (NPC2a) (AID 2284298). Summed up:
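Human fetal-cortex neural progenitor spheres (0.3 mm) plated on poly-D-lysine/laminin in N2 differentiation medium, exposed 120 h at 37C with half-medium renewal at day 3. Radial glia migration distance (um) measured from Hoechst-stained nuclei images; DMSO baseline.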

Experiment [12] is described as follows: IUF_NPC2a_radial_glia_migration_72hr: Leibniz Research Institute for Environmental Medicine (IUF) 72-hour Neural Progenitor Cell Migration Assay for Radial Glia Migration (NPC2a) (AID 2284299). Summed up:
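Spheres of human primary neural progenitors migrate on poly-D-lysine/laminin under compound exposure at 37C, 5% CO2. The 72 h radial glia migration distance comes from brightfield images, measured manually.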

Experiment [13] in a line: IUF_NPC2b_neuronal_migration_120hr: Leibniz Research Institute for Environmental Medicine (IUF) 120-hour Neural Progenitor Cell Migration Assay for Neuron Migration (NPC2b) (AID 2284300). Summed up: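 0.3 mm hNPC spheres on poly-D-lysine/laminin in N2 differentiation medium exposed 120 h, half-medium refresh day 3; 7 concentrations, DMSO max 0.1%. Neuron (TUBB3) distance from sphere core by ICC imaging, normalised to radial glia migration.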

Experiment [14] in a line: IUF_NPC3_neuronal_differentiation_120hr: Leibniz Research Institute for Environmental Medicine (IUF) 120-hour Neuronal Differentiation Assay (NPC3) (AID 2284301). In short, it runs like this:
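Neuronal differentiation of primary human neural progenitors measured by high-content imaging: percent TUBB3+ of Hoechst+ nuclei within migrated area at 120 h, seven-point serial dilution plus solvent control, gain or loss relative to DMSO.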

Experiment [15] in a line: IUF_NPC4_neurite_length_120hr: Leibniz Research Institute for Environmental Medicine (IUF) 120-hour Neuronal Morphology Assay for Neurite Length (NPC4) (AID 2284302). Summed up:
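Neurons from differentiating human fetal neural progenitor spheres are scored for average neurite length after five days of compound exposure. Fitting uses DMSO as negative control.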

Experiment [16] can be described thus: IUF_NPC5_oligodendrocyte_differentiation_120hr: Leibniz Research Institute for Environmental Medicine (IUF) 120-hour Oligodendrocyte Differentiation Assay (NPC5) (AID 2284304; active = hit-call score of the fitted dose curve at least 0.9, where 1 is the maximum;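 also: primary human fetal neural progenitor spheres plated to migrate and differentiate; share of O4-positive cells among Hoechst nuclei found by CNN image analysis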). In short, it runs like this:
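Human fetal neural progenitor spheres (0.3 mm) plated on poly-D-lysine/laminin in N2 differentiation medium and exposed for 120 h at 7 concentrations, with half-medium renewal at day 3. O4-positive cells identified by CNN, expressed as percent of Hoechst nuclei.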

Experiment [17] in a line: IUF_NPC2-5_cytotoxicity_72hr: Cytotoxicity Assessment at 72 hours in the Leibniz Research Institute for Environmental Medicine (IUF) Neural Progenitor Cell Migration and Differentiation Assay for Cytotoxicity (NPC2-5) (AID 2284306; active = hit-call score of the fitted dose curve at least 0.9, where 1 is the maximum;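 also: LDH release into supernatant measured by resorufin fluorescence marking membrane damage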). Summed up: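 Primary human neural progenitor spheres migrate and differentiate on laminin. Compound is present from the start of differentiation, with DMSO kept at or below 0.1%. At 72 h, supernatant LDH is quantified fluorometrically, with values fitted in the positive direction.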

The nature of experiment [18]: IUF_NPC2-5_cytotoxicity_120hr: Cytotoxicity Assessment at 120 hours in the Leibniz Research Institute for Environmental Medicine (IUF) Neural Progenitor Cell Migration and Differentiation Assay (NPC2-5) (AID 2284307; active = hit-call score of the fitted dose curve at least 0.9, where 1 is the maximum). In short, it runs like this: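 Human fetal (GW 16-19) neural progenitor spheres (0.3 mm) plated on poly-D-lysine/laminin in N2 differentiation medium, exposed 120 h with half-medium renewal at day 3; 7 concentrations plus solvent control, DMSO ≤0.1%. LDH release in supernatant read by resorufin fluorescence.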

The nature of experiment [19]: IUF_NPC2-5_cell_number_120hr: Cell Number Assessment at 120 hours in the Leibniz Research Institute for Environmental Medicine (IUF) Neural Progenitor Cell Migration and Differentiation Assay (NPC2-5) (AID 2284308).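 Also: count of Hoechst-stained nuclei in migration zone around plated human neural progenitor spheres.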 Summed up: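 Human fetal neural progenitor spheres (0.3 mm) plated on poly-D-lysine/laminin in N2 differentiation medium, exposed five days across 7 concentrations with half-medium refresh at day 3. Hoechst-positive nuclei counted in migration area at 120 h, relative to DMSO.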

Experiment [20] is described as follows: IUF_NPC2-5_viability_120hr: Viability Assessment at 120 hours in the Leibniz Research Institute for Environmental Medicine (IUF) Neural Progenitor Cell Migration and Differentiation Assay (NPC2-5) (AID 2284312). Summed up:
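Human fetal (GW 16-19) neural progenitor spheres of 0.3 mm were plated on poly-D-lysine/laminin in N2 differentiation medium and exposed from day 0 for 120 h, with half-medium refresh at day 3. Viability was read as alamar blue resazurin-to-resorufin fluorescence against DMSO.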

The nature of experiment [21]: IUF_NPC1_cytotoxicity_72hr: Cytotoxicity Assessment at 72 hours in the Leibniz Research Institute for Environmental Medicine (IUF) Neural Progenitor Cell Proliferation Assay (NPC1) (AID 2284332; active = hit-call score of the fitted dose curve at least 0.9, where 1 is the maximum;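 also: rising LDH signal means more cytotoxicity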). In short, it runs like this: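 Readout is fluorescence from LDH-dependent resazurin conversion, sampled from culture medium after compound contact lasting 72 h. Each well holds one 0.25-0.35 mm human progenitor sphere kept at 37C, 5% CO2 with EGF and FGF.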

Experiment [22] can be described thus: CCTE_Mundy_HCI_iCellGluta_NOG_NeuronCount: CCTE's Neurite Outgrowth Assay in iCellGluta cells for Neuron Count, Mundy Lab (AID 2284340; active = hit-call score of the fitted dose curve at least 0.9, where 1 is the maximum;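 also: cells fixed about 48 h after compound addition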). In short, it runs like this: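 Neuron count read by automated high-content imaging of Hoechst 33342 and betaIII-tubulin/Alexa Fluor-488 labelling in human iPSC glutamatergic neurons. Activity fitted relative to DMSO.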
A short description of experiment [23]: CCTE_Mundy_HCI_iCellGluta_NOG_NeuriteCount: CCTE's Neurite Outgrowth Assay in iCellGluta cells for Neurite Count, Mundy Lab (AID 2284342; active = hit-call score of the fitted dose curve at least 0.9, where 1 is the maximum;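 also: chemical exposure about 48 hours starting 2 hours after plating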).

As to `CC1(C)C(C=C(Cl)c2ccc(Cl)cc2)C1C(=O)OC(C#N)c1ccc(F)c(Oc2ccccc2)c1` (stereo not drawn), the half-maximal activity concentration (AC50) in experiment [1] is 50 µM (active); in experiment [2], 72 µM (active); in [3], 75.2 µM (active); in experiment [23], 74.1 µM (active). Also, the result in [4], in [5], in experiment [6], in experiment [7], in experiment [8] and in experiment [9] was inactive. The call in experiment [10], in experiment [11], in experiment [12], in experiment [13], in experiment [14] and in experiment [15] was inactive. For the same compound, the outcome in experiment [16], in experiment [17], in experiment [18], in experiment [19], in experiment [20] and in experiment [21] was inactive. Also, in experiment [22], the compound was called inactive.
